This is a sample that favours compounds with a hit; in the whole collection about 2.5% have one here.
TWEAK-Fn14 inh: blocks TWEAK-Fn14 interaction in a reporter cell assay; hit rate 2% among 360,000; inhibition, % at 10 µM; TWEAK-stimulated Fn14 reporter cells, luciferase luminescence, 8 h; in the data active = inhibition above about 50%
LGR2 inh: Drosophila LGR2 receptor signaling inhibition; HEK293 LGR2, CRE-luciferase, bursicon-stimulated, 4 h; hit rate 0.35% among 380,000; AID 720647; inhibition, % at 9.99 µM;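 active = drop in luminescence signal, shown as inhibition above about 50% in the replicate tests, limit read from the data, passing the limit was not always enough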;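 note: agonist challenge used bursicon conditioned medium at about half maximal strength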
EBV LMP1 NFkB: Epstein-Barr LMP1 NF-kappaB reporter inhibition; AID 504558; LMP1-induced NF-kappaB luciferase reporter cells, luminescence; inhibition, % at 12.5 µM; hit rate 0.69% among 350,000; in the data active = inhibition above about 41%;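 note: 0% = neutral control wells and 100% = reference inhibitor control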
TROY signal inh: blocks TROY-dependent signaling in reporter cells; hit rate 0.98% among 360,000; Q293 LMP1-TROYcd NF-kB luciferase reporter, 4 h; AID 1347056; inhibition, % at 10 µM;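 active = compounds whose plate-normalised and pattern-corrected inhibition of the luciferase reporter signal at the single screening dose is 50% or more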
EWS-Fli inh: EWS/Fli transcriptional activity inhibition; inhibition, % at 12.6 µM; hit rate 0.67% among 350,000; A673 NR0B1-luciferase reporter, viability-normalised; AID 651661;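 active = mean inhibition of at least 50% after viability correction, with every replicate also passing that limit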;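 note: firefly luciferase signal divided by Alamar Blue viability fluorescence both relative to DMSO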
DNA binder FP: small molecule DNA binding by fluorescence polarization. shares compounds with EWS-Fli inh. salmon sperm DNA acridine orange fluorescence polarization. AC35, µM (doses to about 68 µM), without a hit: top-dose activity change, negative = DNA binding. hit rate 2% among 640. AID 720586;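 active = fitted curve reaches a 35% signal fall AC35 below twice the sample's top valid tested dose, actives reach about 48 µM in these data; inactive = the rest, including activity in the rising direction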;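 note: lower polarization ratio signals compound binding to DNA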
Active calls of the source: *; nt = no result given; ! = a repeat was not active.

SMILES | TWEAK-Fn14 inh | LGR2 inh | EBV LMP1 NFkB | TROY signal inh | EWS-Fli inh | DNA binder FP
O=C(C[C@H]1CC[C@H](NC(=O)Nc2ccc(C(F)(F)F)cc2)[C@@H](CO)O1)NCCN1CCCC1 | nt | 5 | nt | nt | 1 | nt
Cc1cc2sc3ccc(C#CC4(O)CCCCC4)cc3c(=O)c2cc1C | 106* | nt | 78* | 90* | 91* | 5%
CO[C@@H]1CN(C)C(=O)c2cc(NC(=O)C3CCC3)ccc2OC[C@H](C)N(Cc2ccncc2)C[C@H]1C | nt | 4 | nt | nt | -11 | nt
C[C@H](CO)N1C[C@H](C)[C@@H](CN(C)Cc2ccc(Oc3ccccc3)cc2)Oc2ccc(NS(=O)(=O)c3ccc(Cl)cc3)cc2CC1=O | nt | 21 | nt | nt | 57* | -4%
C[C@H]1CN([C@@H](C)CO)C(=O)c2cc(NC(=O)C3CCCCC3)ccc2O[C@H]1CN(C)Cc1ccc(C(=O)Nc2ccccc2N)cc1 | nt | 9 | nt | nt | 52* | -7%
C#CCOCCOCCOCCNc1nc(N2CCN(C(=O)CCCCCCCCCCNC(=O)Cn3cc(C[C@@H](C)O)nn3)CC2)nc(N2CCN(C(=O)CCCCCCCCCCNC(=O)[C@@H](CCSC)n3cc(CCO)nn3)CC2)n1 | 60* | nt | -21 | -39 | nt | nt
N#C[C@H]1[C@H](c2ccc(C#Cc3ccccc3F)cc2)[C@@H](CO)N1C(=O)C1CCOCC1 | nt | 43 | nt | nt | 67* | -9%
CCc1nnc(NS(=O)(=O)c2ccc(N/C=C\C(=O)c3ccc(F)cc3)cc2)s1 | 40 | -23 | -3 | 73* | 21 | nt
O=C(C[C@H]1C=C[C@@H](NC(=O)C2CCOCC2)[C@H](CO)O1)NCc1ccncc1 | nt | 6 | nt | nt | 14 | nt
CCNC(=O)c1cccc(S(=O)(=O)N2CCCCCC2)c1 | -9 | 15 | 2 | 8 | 67* | -20%
CCCCc1c(Cc2ccccc2)ncn1CCc1ccccc1OC | 1 | 37 | nt | 41 | 55* | -13%
Cc1nc(SCC(=O)Nc2sccc2C(N)=O)c2c(C)c(C)sc2n1 | 9 | 0 | -6 | 37 | -2 | nt
CC(=NNc1ccc2ccccc2n1)c1ccccc1O | 100* | 95* | -2 | 74* | 74* | -15%
CCOc1ncccc1C(=O)Nc1cccc(S(=O)(=O)N2CCCCC2)c1 | 27 | -24 | -2 | 6 | 23 | nt
O=C(CN1C(=O)c2ccccc2S1(=O)=O)c1ccc(F)cc1 | 91* | 74* | 69* | 73* | 66* | -6%
CCCOc1ccc(C(CC(=O)O)NC(=O)c2sc3ccccc3c2Cl)cc1 (configuration not stated) | -2 | 3 | -6 | -12 | 7 | nt
COCCNC(=O)C[C@H]1C[C@@H]2c3cc(NC(=O)CC4CC4)ccc3O[C@@H]2[C@@H](CO)O1 | nt | -5 | nt | nt | -11 | nt
C[C@@H]1CN([C@H](C)CO)C(=O)c2cccc(N(C)C)c2O[C@H]1CN(C)Cc1ccc(Cl)c(Cl)c1 | nt | 7 | nt | nt | -5 | nt
CN(C[C@H]1N[C@@H](CO)[C@@H]1c1ccc(C2=CCCC2)cc1)C(=O)c1ccc(F)cc1 | nt | 1 | nt | nt | 73* | -14%
COc1cc(NC(=O)c2csc(N)n2)cc(C(=O)Nc2cccc(C(F)(F)F)c2)c1 | 18 | -11 | -9 | -17 | 61* | nt
Cn1cnc(S(=O)(=O)N[C@H]2C=C[C@H](CC(=O)Nc3ccccc3)O[C@H]2CO)c1 | nt | 5 | nt | nt | 0 | nt
CCCCCCCCNC(C)C(O)c1ccc(SC(C)C)cc1 (configuration not stated) | -36 | 2 | -94 | 18 | 59* | -7%
Cc1c2cnn(CC(=O)O)c(=O)c2c(C)n1Cc1ccccc1 | 13 | 10 | -7 | -4 | 11 | nt
CCS(=O)(=O)N1Cc2ccccc2CC1C(=O)Nc1nnc(SCc2ccc(C#N)cc2)s1 (configuration not stated) | -8 | 1 | -9 | 16 | 66* | -1%
CC(C)CN(C(=O)CN1CCOCC1)c1c(N)n(CC(C)C)c(=O)[nH]c1=O | 16 | 15 | 5 | 5 | 61* | -12%
SMILES | TWEAK-Fn14 inh | LGR2 inh | EBV LMP1 NFkB | TROY signal inh | EWS-Fli inh | DNA binder FP
CC(C)(C)C(=O)Cn1ncc(Cl)c(Cl)c1=O | 97* | nt | 1 | 3 | 75* | -4%
O=C(/C=C/c1ccc(F)cc1)N1CCN(S(=O)(=O)/C=C/c2ccccc2)CC1 | 8 | 17 | -2 | -1 | 8 | nt
N#C[C@H]1N[C@H](CO)[C@H]1c1ccc(C#Cc2ccccc2F)cc1 | nt | 24 | nt | nt | 53* | 4%
O=S(=O)(c1ccc(F)cc1)N1CC[C@@H]2[C@H](CO)Nc3ccc(C#CC4CCCCC4)cc3[C@@H]21 | nt | -10 | nt | nt | nt | nt
CN(C)c1ccc(/C=N/NC(=O)c2ccc(-n3cnnn3)cc2)cc1 | 20 | 2 | 2 | 10 | 1 | nt
O=C(CNC(=O)c1ccccc1)NCCCSc1ccccc1 | 5 | -16 | -11 | -14 | -4 | nt
CC=Cc1ccc2n(c1=O)C[C@H]1[C@H](CO)[C@@H](C(=O)N(C)C)[C@@H]2N1C(=O)c1ccc(F)cc1 (mixture of isomers) | nt | 1 | nt | nt | -7 | nt
O=c1cc(-c2ccccc2)oc2ccc3ccccc3c12 | 93* | 101* | 68* | 75* | 81* | 13%
CN(C)CCCN(C(=O)c1ccc(C(=O)c2ccccc2)cc1)c1nc2c(F)cccc2s1 | -12 | 4 | -1 | -26 | 6 | nt
Cc1cc(C)cc(Nc2nc3ccccc3c(=O)[nH]2)c1 | -3 | -24 | -3 | -29 | -10 | nt
COc1ccc(S(=O)(=O)N=Nc2c(O)[nH]c3ccccc23)cc1 | 19 | nt | 2 | 10 | 53* | -7%
Cc1noc(C)c1NC(=O)N[C@@H]1CC[C@@H](CC(=O)NCc2ccc(Cl)c(Cl)c2)O[C@@H]1CO | nt | 6 | nt | nt | 0 | nt
COCCOC(=O)N1C(=O)[C@@]2(c3cc(C#CCC(C(=O)OC)C(=O)OC)ccc31)[C@H](c1ccccc1OCCO)N1[C@H](c3ccccc3)[C@H](c3ccccc3)OC(=O)[C@H]1[C@@H]2C(=O)N1CCN(c2ncccn2)CC1 | nt | nt | nt | nt | 61* | 1%
O=c1c2ccccc2oc2ccc(C#CC3(O)CCCCC3)cc12 | 98* | 75* | -12 | 89* | 61* | -9%
COc1cccc2cc(C(=O)NCc3ccco3)c(=O)oc12 | -25 | nt | -2 | -63 | -39 | nt
COc1cc(OC)cc(C(=O)O/N=C(\N)c2ccccn2)c1 | -12 | nt | nt | -69 | -75 | nt
Nc1nc(-c2ccc(F)cc2)cc(C(F)(F)F)n1 | -2 | nt | 1 | -8 | nt | nt
C[C@@H]1CN([C@@H](C)CO)S(=O)(=O)c2ccc(C#CC(C)(C)O)cc2O[C@@H]1CN(C)Cc1ccc(-c2ccccc2)cc1 | nt | 30 | nt | nt | 30 | nt
COc1ccc(NC(=O)Nc2ccc3c(c2)C(=O)N([C@H](C)CO)C[C@H](C)[C@@H](CN(C)Cc2ccc(C(F)(F)F)cc2)OCCCC[C@H](C)O3)cc1 | nt | 19 | nt | nt | 13 | nt
O=C(Cc1ccc(-n2c(=O)c3sccc3n(CC(=O)Nc3ccccc3F)c2=O)cc1)NCc1ccco1 | 14 | 6 | 69* | -8 | 12 | nt
CCCN(C)C[C@@H]1Oc2cc(C3=CCCC3)ccc2S(=O)(=O)N([C@H](C)CO)C[C@@H]1C | nt | 6 | nt | nt | -9 | nt

Compound activity: PubChem BioAssay, several laboratories
